Reference: PubChem BioAssay (NCATS)
Inconclusive results are not listed. The source made the active and inactive calls. The call rests on the fitted dose curve; in most records, active means well fitted curve in the direction sought with a large enough effect; inconclusive means small, poorly fitted or top-dose-only effect, or another doubt; inactive means no such curve, though single readings can be large; an effect the other way counts as inactive or inconclusive.

Tests used:
[1] = tested on: NIH3T3; experiment: qHTS assay to identify novel small-molecules to repurpose for Merkel cell carcinoma treatment (AID 1296009); conditions: MCC and control cell lines, CellTiter-Glo viability, 72 h; at 44.8 µM (top of the series) unless noted; further: nearly all actives have a fitted effect of over 60% in size
Procedure, shortened: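 Luminescence from CellTiter-Glo, read 10 min after addition at room temperature, reported viability following a 72 hr, 37 degree celsius treatment with NPC or MIPE compounds in titration; values normalized to plate controls.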

[2] = tested on: C33A; experiment: Primary qHTS to identify gynecologic anti-cancer compounds using libraries of approved drugs and bioactive compounds (AID 1345084); conditions: Gynecologic cancer cell panel viability, ATPlite luminescence, 48 h; series mostly up to 57.5 µM; further: on the % scale 0 is the no-effect control and ±100 the full control effect; nearly all actives have a fitted effect of over 55% in size
Procedure, shortened: (§1)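 Cytotoxicity screen measuring ATP content by luciferase luminescence. Each compound is applied at five concentrations for 48 h at 37 C with 5% CO2.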

[3] = tested on: CASKI; experiment: as above; conditions: Gynecologic cancer cell panel viability, ATPlite luminescence, 48 h; series mostly up to 57.5 µM
Procedure, shortened: as §1

[4] = tested on: Es-2; experiment: as above; conditions: Gynecologic cancer cell panel viability, ATPlite luminescence, 48 h; series mostly up to 57.5 µM
Procedure, shortened: as §1

[5] = tested on: HeLa; experiment: as above; conditions: Gynecologic cancer cell panel viability, ATPlite luminescence, 48 h; series mostly up to 57.5 µM
Procedure, shortened: as §1

[6] = tested on: Hek293T; experiment: as above; conditions: Gynecologic cancer cell panel viability, ATPlite luminescence, 48 h, control line for the selectivity index; series mostly up to 57.5 µM
Procedure, shortened: as §1

[7] = tested on: JEG-3; experiment: as above; conditions: Gynecologic cancer cell panel viability, ATPlite luminescence, 48 h; series mostly up to 57.5 µM
Procedure, shortened: as §1

[8] = tested on: CAOV3; experiment: as above; conditions: Gynecologic cancer cell panel viability, ATPlite luminescence, 48 h; series mostly up to 57.5 µM
Procedure, shortened: as §1

O=S(=O)(Nc1ccc(C(O)(C(F)(F)F)C(F)(F)F)cc1)c1cccs1
inactive: outcome [1] | Potency [2] | Potency [3] | Potency [4] | Potency [5] | Potency [6] | Potency [7]

COC(=O)[C@@]1(O)C=CC[C@@H]2[C@@]3(C)C[C@@H](c4ccoc4)OC(=O)[C@H]3CC[C@]21C
inactive: outcome [1] | Potency [2] | Potency [3] | Potency [4] | Potency [5] | Potency [6] | Potency [7]

C=CCc1ccc(O[C@@H]2O[C@H](CO)[C@@H](O)[C@H](O)[C@H]2O)c(OC)c1
inactive: outcome [1] | Potency [2] | Potency [3] | Potency [4] | Potency [5] | Potency [6] | Potency [7]

CC(C)(O)C1=CCC23COC(C2)C(O)(C(=O)O)CCC13 (stereo not given)
inactive: outcome [1] | Potency [2] | Potency [8] | Potency [3] | Potency [4] | Potency [5] | Potency [6] | Potency [7]

COC1CC(OC2CCC3(C)C(=CCC4C3CCC3(C)C(C(C)O)CCC43O)C2)OC(C)C1OC1OC(C)C(OC2OC(COC3OC(COC4OC(CO)C(O)C(O)C4O)C(O)C(O)C3O)C(O)C(O)C2O)C(OC)C1O (stereo not given)
inactive: outcome [1] inactive [at 9.27 µM] | activity change, negative = cytotoxicity [2] 3.94% [at 11.6 µM] | activity change, negative = cytotoxicity [8] 2.24% [at 11.6 µM] | activity change, negative = cytotoxicity [3] 16.9% [at 11.6 µM] | activity change, negative = cytotoxicity [4] 1.08% [at 11.6 µM] | activity change, negative = cytotoxicity [5] -2.66% [at 11.6 µM] | activity change, negative = cytotoxicity [6] -3% [at 11.6 µM] | activity change, negative = cytotoxicity [7] -1.13% [at 11.6 µM]

COC1(CC(C)C)NC(=O)C(O)(Cc2ccccc2)NC1=O (stereo not given)
inactive: outcome [1] | Potency [2] | Potency [3] | Potency [4] | Potency [5] | Potency [6] | Potency [7]

CC1=CC2(O)/C=C/C(C)(O)CC(O)/C=C/C(=O)OC23C(=O)NC(CC(C)C)C3C1C (stereo not given)
inactive: outcome [1] inactive [at 17.4 µM] | Potency [2] | Potency [8] | Potency [3] | Potency [4] | Potency [5] | Potency [6] | Potency [7]

CO[C@@]12CC3[C@@H]([C@@H](O)[C@@H](OC(C)=O)C4[C@](C)(COC(C)=O)CCC[C@]34C)[C@@H](C)C1=CC(=O)O2 (stereo not given in full)
inactive: outcome [1] inactive [at 17.4 µM] | Potency [2] | Potency [8] | Potency [3] | Potency [4] | Potency [5] | Potency [6] | Potency [7]

O=C(/C=C/c1ccc(O)cc1)OCC1=C[C@@H](O)[C@@H]2C=CO[C@@H](O[C@@H]3O[C@H](CO)[C@@H](O)[C@H](O)[C@H]3O)[C@H]12
inactive: outcome [1] inactive [at 17.4 µM] | Potency [2] | Potency [3] | Potency [4] | Potency [5] | Potency [6] | Potency [7]

C[C@]12CCC[C@](C)(C(=O)O)C1CCC13C=C(CO)C(CCC12)C3 (stereo not given in full)
inactive: outcome [1] | Potency [2] | Potency [8] | Potency [3] | Potency [4] | Potency [5] | Potency [6] | Potency [7]

N#CCc1ccc(O)cc1O[C@@H]1O[C@H](CO)[C@@H](O)[C@H](O)[C@H]1O
inactive: outcome [1] | Potency [2] | Potency [8] | Potency [3] | Potency [4] | Potency [5] | Potency [6] | Potency [7]

CC(C)C1=CC2=CCC3[C@](C)(CCC[C@@]3(C)C(=O)O)C2CC1=O (stereo not given in full)
inactive: outcome [1] | Potency [2] | Potency [3] | Potency [4] | Potency [5] | Potency [6] | Potency [7]

CCCC1=CC2=C(CO1)C(=O)C(C)(OC(=O)c1c(C)cc(OC)cc1O)C(O)C2 (stereo not given)
inactive: outcome [1] inactive [at 17.4 µM] | Potency [2] | Potency [8] | Potency [3] | Potency [4] | Potency [5] | Potency [6] | Potency [7]

C=C1CC[C@H]2[C@@](C)(CCC(O)[C@@]2(C)CO)[C@@H]1C/C=C(/C(=O)O)C(O)CO (stereo not given in full)
inactive: outcome [1] | Potency [2] | Potency [8] | Potency [4] | Potency [5] | Potency [6] | Potency [7]

N#Cc1ccc2[nH]c(O)c(-c3ccc(CN4CCOCC4)cn3)c2c1
inactive: outcome [1] | Potency [2] | Potency [8] | Potency [3] | Potency [4] | Potency [6] | Potency [7]

CC(=O)OC(CSC1CCC(=O)OC(C)CCC(=O)C1)C(=O)O (stereo not given)
inactive: outcome [1] | Potency [2] | Potency [8] | Potency [3] | Potency [4] | Potency [5] | Potency [6] | Potency [7]

C=CC1(C)CC2=CCC3C(C)(C(=O)O)CCCC3(C)C2CC1OC(C)=O (stereo not given)
inactive: outcome [1] | Potency [2] | Potency [3] | Potency [4] | Potency [5] | Potency [6] | Potency [7]

CC(/C=C/[C@]1(O)[C@@]2(C)CO[C@@]1(C)C[C@@H](O)C2)=C\C(=O)O[C@@H]1O[C@H](CO)[C@@H](O)[C@H](O)[C@H]1O
inactive: outcome [1] inactive [at 17.4 µM] | Potency [2] | Potency [3] | Potency [4] | Potency [5] | Potency [6] | Potency [7]

CC(=O)NCCCCn1c2c(c3ccccc31)C(=O)NCC2
inactive: outcome [1] | Potency [2] | Potency [8] | Potency [3] | Potency [4] | Potency [5] | Potency [6] | Potency [7]

C=CC(C)(O)CC/C=C(\C)C(=O)OCC1OC(OC2CCC3(C)C(CCC4(C)C3CC=C3C5CC(C)(C)C(O)CC5(C(=O)O)CCC34C)C2(C)C)C(O)C(OC2OC(CO)C(O)C(OC3OC(CO)C(O)C(OC4OC(COC5OC(CO)C(O)C(O)C5O)C(O)C(O)C4O)C3O)C2O)C1O (stereo not given)
inactive: outcome [1] inactive [at 9.27 µM] | activity change, negative = cytotoxicity [2] 4.36% [at 6.55 µM] | activity change, negative = cytotoxicity [3] 11.9% [at 6.55 µM] | activity change, negative = cytotoxicity [4] 0.769% [at 6.55 µM] | activity change, negative = cytotoxicity [5] 3.26% [at 6.55 µM] | activity change, negative = cytotoxicity [6] 3.14% [at 6.55 µM] | activity change, negative = cytotoxicity [7] 7.76% [at 6.55 µM]

COc1ccccc1[C@@H]1C2=C(CC(C)(C)CC2=O)Nc2n[nH]c(C(F)(F)F)c21
inactive: outcome [1] | Potency [2] | Potency [8] | Potency [3] | Potency [4] | Potency [5] | Potency [6] | Potency [7]

CCOC(=O)c1ccnc(CNCC(=O)N(CC)CCN(C)C)c1
inactive: outcome [1] | Potency [2] | Potency [3] | Potency [4] | Potency [5] | Potency [6] | Potency [7]

OC[C@H]1O[C@@H](Oc2ccc(O)c3cccc(O)c23)[C@H](O)[C@@H](O)[C@@H]1O
inactive: outcome [1] | Potency [2] | Potency [8] | Potency [3] | Potency [4] | Potency [5] | Potency [6] | Potency [7]

Cc1cn2c(N)c(Cl)cc(C(=O)NCC3CCN(CC(C)C)CC3)c2n1
inactive: outcome [1] | Potency [2] | Potency [8] | Potency [3] | Potency [4] | Potency [5] | Potency [6] | Potency [7]

COC1=CC(=O)O[C@@H](/C=C/c2ccccc2)[C@@H]1O
inactive: outcome [1] | Potency [2] | Potency [8] | Potency [3] | Potency [4] | Potency [5] | Potency [6] | Potency [7]

O=S(=O)(NC1CCNCC1)c1cc(S(=O)(=O)c2ccccc2)ccc1C(F)(F)F
inactive: outcome [1] | Potency [2] | Potency [8] | Potency [3] | Potency [4] | Potency [5] | Potency [6] | Potency [7]

Nc1nc(CC(=O)Nc2ccc(CCNCC(O)c3ccccc3)cc2)cs1 (stereo not given)
inactive: outcome [1] | Potency [2] | Potency [3] | Potency [4] | Potency [5] | Potency [6] | Potency [7]

CC1OC(OC2C(O)C(C(=O)O)OC(OC3CCC4(C)C(CCC5(C)C4C=CC4=C6CC(C)(C)CC(O)C6(C)CCC45C)C3(C)C)C2OC2OCC(O)C(O)C2O)C(O)C(O)C1O (stereo not given)
inactive: outcome [1] inactive [at 9.27 µM] | activity change, negative = cytotoxicity [2] 25.5% [at 11.6 µM] | activity change, negative = cytotoxicity [3] 17.4% [at 11.6 µM] | activity change, negative = cytotoxicity [4] -1.97% [at 11.6 µM] | activity change, negative = cytotoxicity [5] -2.13% [at 11.6 µM] | activity change, negative = cytotoxicity [6] -1.86% [at 11.6 µM] | activity change, negative = cytotoxicity [7] 0.12% [at 11.6 µM]
